# Measured values reported in PubChem BioAssay (NCI).
# About 79,000 compounds went through this panel and 15% of them were active in at least one assay; those are over-represented in the sample as a whole. Values without a mark were called inactive. Calls of active or inactive are those of the source. Cut-off read from the data, not from the text of the source: active = growth inhibition above about 70%; inactive = the rest.
# Assay: NCI Yeast Anticancer Drug Screen. Data for the sgs1 mgt1 strain (AID 161);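 note: 0% = growth of cultures given vehicle only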
# Settings: S. cerevisiae sgs1 mgt1 strain, stronger effect = higher value
# Method: Growth inhibition of yeast strains with defined genetic alterations is measured as a screen for potential anti-cancer activity. Selected strains with alterations in DNA damage repair or cell cycle control were exposed to compounds and growth inhibition was measured relative to vehicle treated controls. The strain used in this assay is sgs1 mgt1
# [1] = at 5.0 µM (retest, dose inferred, filed as 0.5)
# [2] = at 50.0 µM (retest, dose inferred, filed as 5.0)
Structure (SMILES),growth inhibition [1] [%],growth inhibition [2],growth inhibition (at 50.0 µM)
O=C(O)/C=C\c1cc2ccccc2c2ccccc12,18,98% (active),98.4% (active)
N#Cc1ccccc1[N+](=O)[O-],3,63%,59.8%
N#CCC(=O)N/N=C(/CC1(O)C(=O)Nc2c(Cl)cc(Cl)cc21)c1ccccc1 (configuration not stated),-1,-6%,71.1% (active)
Cc1cc2c(c3c1C(=O)CC3)C(C)(C)CC2(C)C,1,70% (active),1.65%
O=S1Nc2ccccc2S1 (configuration not stated),2,42%,99.2% (active)
CN(CN(C)N=Nc1ccc(Cl)cc1)CN(C)N=Nc1ccc(Cl)cc1,-24,4%,4.7%
CNC(=O)c1cccc2c(Nc3ccc(NS(C)(=O)=O)cc3OC)c3cccc(C)c3nc12,12,66%,-4.45%
S=C(Nc1ccc(Cl)c(Cl)c1)N1c2ccccc2-n2cccc2C1c1cccnc1 (configuration not stated),59,94% (active),85% (active)
CN(C)/N=N/c1nc(Cc2ccccc2)[nH]c1C(N)=O,38,99% (active),99.2% (active)
O=C(n1c2ccccc2c2n[nH]c(=S)nc21)C(F)(F)F,-3,-2%,83.5% (active)
Cc1cc2nc3ccc(N(C)C)cc3nc2cc1N,42,94% (active),45.9%
C[N+]1=C(/C=C\c2ccc(O)c3ccccc23)C(C)(C)c2ccccc21,-2,92% (active),36%
CC(C)(C)OC(=O)Nc1cccc(Cl)c1,-1,7%,55.7%
ClCc1ccccc1Cc1ccccc1,27,83% (active),97.8% (active)
